Values joined by “and” are separate entries in the source; they are usually repeats but may differ in a detail not shown here. Equal values may be shown once. Among all 5,500 compounds or so, about 2,000 (36%) were called active. Inconclusive results (about 18%) are left out. Rule as the data show it: active = normalized growth mostly below about 0.91 (no sharp cut-off); inconclusive = no clear call, values can overlap the other calls; inactive = mostly above about 0.92. This is one part of the list.
Assay: chemical genetic growth profiling, strain panel (AID 1159580);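 also: tested at 20 µM; growth read once vehicle control cultures reached saturation at 30 °C; 1 = growth at the plate median or of vehicle wells; lower values mean less growth of the strain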
Settings: S. cerevisiae deletion strains, growth OD

Measured: normalized growth

CCCCC1=NC2(CCCC2)C(=O)N1Cc1ccc(-c2ccccc2-c2nn[nH]n2)cc1
inactive: locus YAL013W, strain DEP1, active compounds read low 0.984 | locus YAL021C, strain ccr4, active compounds read low 1.01 | locus YAL026C, strain drs2, active compounds read low 1.01 | locus YAL030W, strain snc1, active compounds read low 1.02 | locus YBL061C, strain skt5, active compounds read low 1.02 | locus YBR009C, strain hhf1, active compounds read low 1.01 | locus YBR021W, strain FUR4, active compounds read low 0.985 | locus YBR023C, strain chs3, active compounds read low 1.01 | locus YBR171W, strain sec66, active compounds read low 1.02 | locus YBR229C, strain ROT2, active compounds read low 0.938 | locus YBR231C, strain swc5, active compounds read low 1.03 | locus YBR279W, strain paf1, active compounds read low 1.01 | locus YCL011C, strain gbp2, active compounds read low 1.03 | locus YCL016C, strain dcc1, active compounds read low 1.01 | locus YCL029C, strain bik1, active compounds read low 0.993 | locus YCL069W, strain vba3, active compounds read low 1.02 | locus YCR088W, strain abp1, active compounds read low 1.02 | locus YDL005C, strain med2, active compounds read low 1.03 | locus YDL035C, strain GPR1, active compounds read low 0.974 | locus YDL040C, strain nat1, active compounds read low 1.02 | locus YDL074C, strain BRE1, active compounds read low 1 | locus YDL101C, strain DUN1, active compounds read low 0.99 | locus YDL134C, strain PPH21, active compounds read low 0.988 | locus YDL185W, strain tfp1, active compounds read low 0.987 | locus YDL192W, strain arf1, active compounds read low 0.985 | locus YDR001C, strain nth1, active compounds read low 1 | locus YDR069C, strain doa4, active compounds read low 1.02 | locus YDR101C, strain arx1, active compounds read low 0.998 | locus YDR137W, strain rgp1, active compounds read low 1.01 | locus YDR150W, strain NUM1, active compounds read low 0.97 | locus YDR159W, strain sac3, active compounds read low 1.02 | locus YDR162C, strain NBP2, active compounds read low 0.982 | locus YDR195W, strain ref2 1.02 | locus YDR297W, strain sur2, active compounds read low 1.02 | locus YDR318W, strain mcm21, active compounds read low 1 | locus YDR334W, strain swr1, active compounds read low 1.02 | locus YDR335W, strain msn5, active compounds read low 1 | locus YDR388W, active compounds read low 0.999 | locus YDR392W, strain spt3, active compounds read low 1.01 | locus YDR502C, strain sam2, active compounds read low 0.982 | locus YEL003W, strain gim4, active compounds read low 1.01 | locus YEL037C, strain rad23, active compounds read low 1.02 | locus YEL061C, strain CIN8 (second series), active compounds read low 1.03 | locus YEL061C, strain CIN8, active compounds read low 0.979 | locus YER015W, strain faa2, active compounds read low 1.02 | locus YER016W, strain bim1, active compounds read low 1.01 | locus YER110C, active compounds read low 0.977 | locus YER111C, strain swi4, active compounds read low 1 | locus YER155C, strain BEM2 (second series), active compounds read low 1.05 | locus YER155C, strain BEM2, active compounds read low 1.01 | locus YER167W, strain BCK2, active compounds read low 0.976 | locus YFR010W, strain ubp6, active compounds read low 1.02 | locus YGL078C, strain dbp3, active compounds read low 0.969 | locus YGL086W, strain mad1, active compounds read low 0.988 | locus YGL167C, strain pmr1, active compounds read low 1.02 | locus YGL173C, strain kem1, active compounds read low 1.02 | locus YGL227W, strain vid30, active compounds read low 1.01 | locus YGL240W, strain doc1, active compounds read low 0.993 | locus YGL248W, strain PDE1, active compounds read low 0.979 | locus YGL253W, strain hxk2, active compounds read low 1.01 | locus YGR078C, strain PAC10, active compounds read low 1.02 | locus YGR135W, strain pre9, active compounds read low 1.02 | locus YGR229C, strain SMI1, active compounds read low 1.01 | locus YGR252W, strain gcn5, active compounds read low 0.931 | locus YHR013C, strain ard1, active compounds read low 1.01 | locus YHR027C, strain rpn1, active compounds read low 1.01 | locus YHR030C, strain SLT2, active compounds read low 0.994 and 0.967 | locus YHR079C, strain IRE1 (second series), active compounds read low 0.989 | locus YHR079C, strain IRE1, active compounds read low 0.973 | locus YHR094C, strain hxt1, active compounds read low 0.992 | locus YHR129C, strain ARP1, active compounds read low 1 | locus YHR142W, strain chs7, active compounds read low 1.01 | locus YHR200W, strain rpn10, active compounds read low 0.99 | locus YIL066C, strain RNR3, active compounds read low 0.974 | locus YIL073C, strain SPO22, active compounds read low 1.01 | locus YIL125W, strain kgd1, active compounds read low 0.966 | locus YIR030C, strain dcg1, active compounds read low 0.978 | locus YJL092W, strain hpr5, active compounds read low 1.01 | locus YJL095W, strain BCK1 (second series), active compounds read low 1.02 | locus YJL095W, strain BCK1, active compounds read low 1.06 and 1.01 | locus YJL115W, strain asf1, active compounds read low 0.999 | locus YJL129C, strain trk1, active compounds read low 1.01 | locus YJL134W, strain LCB3, active compounds read low 0.98 | locus YJL154C, strain vps35, active compounds read low 1.01 | locus YJL164C, strain tpk1, active compounds read low 0.997 | locus YJL166W, strain qcr8, active compounds read low 1.03 | locus YJL168C, strain set2, active compounds read low 0.993 | locus YJL187C, strain SWE1 (second series), active compounds read low 1.01 | locus YJR043C, strain POL32, active compounds read low 1.02 | locus YJR066W, strain TOR1, active compounds read low 0.953 | locus YJR075W, strain HOC1, active compounds read low 1.01

Reference: PubChem BioAssay AID1159580 (chemical genetic matrix, 2015)
